# Measured values as given in PubChem BioAssay (NCI).
# About 83,000 compounds went through this panel and 20% of them were active in at least one assay; those are over-represented in the sample as a whole.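 Note: values are percent growth. 100 is the growth of untreated cells, values between 100 and 0 indicate rising inhibition; between -100 and 0 indicates cell death.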 Values without a mark were called inactive. Calls of active or inactive are those of the source. The calls were made as follows: active = growth percent below 10; inactive = the rest.
# Experiments:
# Assay in all cases: NCI-60 one-dose screen, 48 h (100 = growth as untreated, 0 = no growth, -100 = all killed)
# Settings in all cases: 10 µM unless noted
# [1] = tested on: SR leukemia
# [2] = tested on: RPMI-8226 leukemia
# [3] = tested on: OVCAR-8 ovarian
# [4] = tested on: OVCAR-5 ovarian
# [5] = tested on: OVCAR-4 ovarian
# [6] = tested on: SK-OV-3 ovarian
# [7] = tested on: IGROV1 ovarian
# [8] = tested on: OVCAR-3 ovarian
# [9] = tested on: HS 578T breast
# [10] = tested on: NCI/ADR-RES ovarian
# [11] = tested on: T-47D breast
# [12] = tested on: BT-549 breast
# [13] = tested on: MDA-MB-435 melanoma
# [14] = tested on: SW-620 colon
# [15] = tested on: MCF7 breast
# [16] = tested on: HCT-116 colon
# [17] = tested on: HCC-2998 colon
# [18] = tested on: KM12 colon
SMILES,growth [1],growth [2],growth [3],growth [4],growth [5],growth [6],growth [7],growth [8],growth [9],growth [10],growth [11],growth [12],growth [13],growth [14],growth [15],growth [16],growth [17],growth [18]
O=c1ccc2c(ccc3ncccc32)o1,103%,112%,105%,104%,111%,104%,109%,108%,108%,106%,94.6%,116%,116%,115%,95.7%,113%,107%,107%
COc1cccc(/C=C2\CCc3ccccc3C2=O)c1,21%,6.5% (active),92.5%,85.9%,88.5%,86.5%,80.7%,89.5%,87.4%,71.4%,75.3%,86.4%,58.2%,52.1%,27.5%,53.4%,–,64%
O=c1c2cccc3c(N4CCOCC4)ccc(c32)c2nc3ccccc3n12,83.7%,81.7%,93.8%,99.2%,69.9%,91.4%,58.3%,100%,40.2%,93.9%,38.1%,93.8%,104%,103%,24%,87%,73.2%,78.1%
C=C(C)Cn1c(SCC(=O)c2cccs2)nc2sc3c(c2c1=O)CCCC3,44%,50.7%,49%,71.2%,73.4%,79.1%,55.1%,64.5%,65.3%,43.9%,58.7%,81.2%,56%,38.6%,46.7%,29.3%,76.1%,42.9%
N=C(N)c1ccc(-c2ccc(-c3ccccc3)s2)nc1,12.5%,48%,91.9%,92.9%,107%,88.6%,82.3%,95%,85%,96.7%,79.5%,98.7%,85.8%,57.4%,41.3%,46.9%,–,39.4%
C#Cc1c(I)n(C2OC(CO[Si](C)(C)C(C)(C)C)C3OC(C)(C)OC32)c(=O)[nH]c1=O (stereo not given),-41.8% (active),-66.8% (active),97.8%,91.9%,88.9%,107%,36.6%,-40.2% (active),5.41% (active),89.6%,-69.3% (active),98.5%,81.2%,-98.3% (active),42.1%,-49.6% (active),-75.7% (active),105%
Cc1ccc(Nc2nc(N)nc(N)c2N=O)cc1Cl,72.5%,78.3%,95.8%,93.9%,76.9%,96.6%,37.7%,68.3%,75.2%,79.3%,5.56% (active),98.7%,89.1%,95%,36.4%,78.2%,86%,80.6%
CN1CCN(Cc2ccc(NC(=O)c3cncc(C#Cc4cnc(N)c5ccc(C#N)cc45)c3)cc2C(F)(F)F)CC1,20%,-25.3% (active),-68.4% (active),-79.6% (active),-56.8% (active),-4.83% (active),-64.1% (active),3.19% (active),-32.1% (active),-13.6% (active),10.4%,37.3%,-74.3% (active),-41.3% (active),-60.8% (active),-65.7% (active),32.6%,-85.1% (active)
COc1cc2cc(Oc3ccc(NC(=O)Nc4ccc(F)c(C(F)(F)F)c4)cc3)c(C)nc2cc1OCCN1CCCCC1,-46.1% (active),-25.8% (active),-55.5% (active),127%,0.714% (active),115%,34.7%,-92.5% (active),102%,74.7%,78.5%,85.3%,-92.5% (active),-76.2% (active),-75% (active),-89.8% (active),96.9%,-79.9% (active)
Cc1cc([N+](=O)[O-])ccc1NC(=O)c1ccc2c(c1)nc(-c1ccccc1)n2C1CCCCC1,39.5%,76.2%,87.6%,95.5%,95.2%,100%,111%,92.8%,88.1%,87.9%,59.8%,77.1%,92.2%,97.6%,77%,65.7%,–,69.3%
COC(=O)CCc1c(/C=C2\N=C(c3ccc[nH]3)C=C2OC)[nH]c(C)c1C(=O)OCc1ccccc1,-17.8% (active),-32.5% (active),7.03% (active),34.1%,31.3%,21.5%,21.7%,-31.1% (active),-14.7% (active),9.4% (active),-2.41% (active),1.79% (active),2.53% (active),3.31% (active),7.6% (active),-9.83% (active),22.8%,10.6%
COc1ccc(C2=NN3C(C2)c2cc(Br)ccc2OC3c2ccncc2)cc1 (stereo not given),64.2%,77.8%,82.6%,88.4%,78.9%,70.6%,48.9%,80.1%,89.4%,82%,69.1%,76.6%,92.4%,90.7%,70.7%,76.8%,105%,73%
CN(C)c1ccc(/C=C/C2=[N+](C)c3ccccc3C2(C)C)cc1,6.36% (active),-20.3% (active),14.8%,35.6%,31.2%,4.03% (active),34.7%,10%,43.3%,77.8%,20.5%,17.2%,12.9%,37.7%,5.64% (active),15.7%,28%,7.96% (active)
CC1(C)CC[C@]2(CO)CC[C@]3(C)C(=CC[C@@H]4[C@@]5(C)CCNCC(C)(C)[C@@H]5CC[C@]43C)[C@@H]2C1,-24.3% (active),-26.1% (active),87.4%,81.8%,81%,95.4%,95%,89.5%,96.7%,91.9%,56.3%,90.1%,41.6%,21%,38.6%,55.5%,-60.8% (active),34.7%
Nc1ncc(-c2ccc3ncnc(N4CCc5ccc(Cl)cc54)c3c2)cn1,-10.6% (active),-35.6% (active),4.28% (active),7.02% (active),2.15% (active),-22.2% (active),-47.7% (active),3.17% (active),-24.5% (active),3.68% (active),-7.59% (active),-25% (active),7.35% (active),0.122% (active),10.6%,-30.6% (active),5.87% (active),6.87% (active)
C#CC#CC#CC#CC#CC#CC#CC#CC[C@@H]1OC[C@H](COC(=O)O[C@@H](C(=O)O[C@H]2C[C@@]3(O)[C@@H](OC(=O)c4ccccc4)[C@@H]4[C@]5(OC(C)=O)CO[C@@H]5C[C@H](O)[C@@]4(C)C(=O)[C@H](OC(C)=O)C(=C2C)C3(C)C)[C@@H](NC(=O)c2ccccc2)c2ccccc2)O1,20.5%,9.65% (active),33.8%,24.3%,62.9%,51.7%,32.6%,7.3% (active),5.42% (active),102%,39.1%,34.6%,-63.1% (active),28.5%,18%,12.5%,19.7%,9.33% (active)
